From PubChem BioAssay AID1851 (National Center for Advancing Translational Sciences (NCATS), 2009)
Values joined by “and” are separate entries in the source; they are usually repeats but may differ in a detail not shown here. Equal values may be shown once. Out of some 16,000 compounds screened, about 4,000 (25%) were called active. About 26% were inconclusive and are not listed. These entries were drawn from the full list. Values without a mark were called inactive. The call rests on the fitted dose curve; in most records, active means well fitted curve in the direction sought with a large enough effect; inconclusive means small, poorly fitted or top-dose-only effect, or effect the other way; inactive means no such curve, though single readings can be large or run the other way.

Biological target: Cytochrome P450 2C9 (Homo sapiens) (UniProt P11712)
Experiment: Cytochrome panel assay with activity outcomes
Settings: recombinant CYP, pro-luciferin dealkylation, luminescence, p450-cyp2c9; series mostly up to 57.1 µM; activity, negative = inhibition: at the top concentration
On the % scale 0 is the no-effect control and ±100 the full control effect.

Chain of Cytochrome P450 2C9 (Homo sapiens) (P11712 whole entry, looked up): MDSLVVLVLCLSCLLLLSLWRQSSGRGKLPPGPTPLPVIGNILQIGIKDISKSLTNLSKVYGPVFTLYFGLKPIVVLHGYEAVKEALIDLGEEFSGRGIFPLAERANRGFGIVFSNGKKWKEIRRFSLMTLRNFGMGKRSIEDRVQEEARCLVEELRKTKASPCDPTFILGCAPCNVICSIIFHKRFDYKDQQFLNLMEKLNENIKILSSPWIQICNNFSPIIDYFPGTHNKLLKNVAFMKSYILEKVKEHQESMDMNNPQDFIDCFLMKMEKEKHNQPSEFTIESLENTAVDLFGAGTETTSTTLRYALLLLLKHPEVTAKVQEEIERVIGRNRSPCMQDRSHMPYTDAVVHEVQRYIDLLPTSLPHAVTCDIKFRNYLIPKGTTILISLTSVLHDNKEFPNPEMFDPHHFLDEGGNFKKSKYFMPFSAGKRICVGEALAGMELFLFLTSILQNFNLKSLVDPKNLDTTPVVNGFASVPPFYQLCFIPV

Structure (SMILES) | activity, negative = inhibition | AC50
CO[C@H]1COC(=O)C/C=C\[C@H](C)[C@@H](OC)COC(=O)[C@@H](C)COC(=O)C/C=C\[C@@H]1C |  | 2510 nM (active)
COc1ccc(O[C@H]2C=C[C@@H](c3ccccc3)O[C@@H]2CO/N=C(\C)CCN2CCc3nc(-c4ccccc4)c(-c4ccccc4)cc3C2)cc1 | -13.6% [at 11.4 µM] | 
CCNc1ncc2nc(CCc3ccccc3)c(=O)n(Cc3cccc(OC)c3)c2n1 | -28.8% | 
O=C(COc1ccccc1)Nc1cc(C(F)(F)F)ccc1N1CCCC1 |  | 14100 nM (active)
CO[C@H]1COC(=O)C/C=C\[C@H](C)[C@H](OC)COC(=O)[C@@H](C)COC(=O)C/C=C\[C@@H]1C | -5.38% [at 11.4 µM] and 5.78% [at 11.4 µM] | 
C/C(CCN1CCCc2nc(C)c(C)cc21)=N\OC[C@@H](O)[C@@H]1O[C@@H]2OC(C)(C)O[C@@H]2[C@H]1O | 2.31% [at 11.4 µM] | 
O=c1c2c(n3cnnc3n1-c1ccccc1)-c1ccccc1CC21CCCCC1 | -19.1% | 
COC(=O)[C@@H]1O[C@@H](SCCN)[C@@H](O)[C@H](O)[C@H]1O | 15% [at 11.4 µM] | 
CC[C@](N)(C(=O)O)C(C)C | 1.15% [at 11.4 µM] | 
CCNc1ncc2nc(-c3cc(F)cc(F)c3)c(=O)n(Cc3cccs3)c2n1 | 25.7% | 
CC(C)(C)C(=O)N1CCC(O)(CS(=O)(=O)Cc2ccc(Cl)cc2)CC1 | -1.37% | 
COc1cccc(-c2ccc3ncnc(NC4CCNCC4)c3c2)c1 | 19.4% [at 2.29 µM] | 
Cc1cc(C)c(NC(=O)C(C)Sc2nnc(-c3ccco3)n2-c2ccccc2)c(C)c1 (centres undefined) |  | 10000 nM (active)
C/C(=N\N1CCN(C2c3ccccc3-c3ccccc32)CC1)c1ccncc1 |  | 2240 nM (active)
CC(C)Nc1nc(NC(C)(C)C)nc(Oc2ccc(=O)n(-c3ccccc3)n2)n1 |  | 20000 nM (active)
Cc1ccc(NC(=O)CN2C(=O)S/C(=C\c3cccn3C)C2=O)cc1 | -7.98% | 
COC(=O)[C@@H]1[C@@H]2C[C@H]3c4[nH]c5ccccc5c4CCN3C[C@@H]2CC[C@@H]1OS(=O)(=O)O | 7.13% [at 11.4 µM] | 
CCOc1ccc(/C=C/C2=Cc3c(sc(NC(=O)CSc4n[nH]c(N)n4)c3C#N)C(C)(C)C2)cc1 |  | 10000 nM (active)
Oc1cccc2ccc(SSc3ccc4cccc(O)c4n3)nc12 |  | 1580 nM (active)
CCCc1cc(=O)[nH]c(SCc2cc(Cl)ccc2OC(F)F)n1 |  | 2820 nM (active)
CCOC(=O)C1=C(O)/C(=C\c2ccc(OC)c(OC)c2)N=C1C | 5.5% | 
C#CCSc1nc(Cc2ccc(Cl)cc2)nc2ccccc12 |  | 2820 nM (active)

Structure (SMILES) | activity, negative = inhibition | AC50
Cc1ccc(/C=N\NC(=O)c2cc(OCC(F)(F)F)ccc2OCC(F)(F)F)cc1 | -1.33% | 
O=C(NCCC[N+]1=CC=N[C@H]1c1ccccc1)N1CCCc2nc(-c3ccc(Br)cc3)ccc21 | -48.1% [at 11.4 µM] | 
O=C1/C(=C\c2ccccn2)SC(=S)N1Nc1ncc(C(F)(F)F)cc1Cl |  | 5010 nM (active)
O=C(Nc1ccc(OC(=O)c2cccnc2)cc1)c1cccnc1 | -16.9% | 
CC(=O)CC(=O)Nc1ccc2ccccc2c1 | 21.1% [at 11.4 µM] | 
CN(C)CCNC(=S)Nc1cccc(Cl)c1 | -8.2% | 
COC(=O)[C@@]1(Cc2ccc(F)cc2)[C@H]2c3cc(C(=O)N4CCCC4)n(Cc4cccc5ccccc45)c3C[C@H]2CN1C(=O)c1ccccc1 |  | 1580 nM (active)
Cc1ccc(C(=O)NNC(=O)CSc2nnc(-c3ccncc3)n2-c2ccc(C)cc2)cc1 |  | 5010 nM (active)
C(=N\N1CCN(C2c3ccccc3-c3ccccc32)CC1)/c1cccnc1 |  | 200 nM (active)
Clc1ccc(Nc2ncn[nH]2)cc1 | -21.5% | 
CCCCn1nnnc1SCC(=O)N1CCCC1 | -25.2% | 
CC(C)N1CCN(c2ccc(OC[C@@H]3CO[C@@](Cn4cncn4)(c4ccc(Cl)cc4Cl)O3)cc2)CC1 | -13% [at 25.6 µM] | 
COc1ccc(N2C(=O)CSC2c2cccc(F)c2)c(OC)c1 (centres undefined) | -4.17% | 
O=C(O)c1ccc(NCc2nc3cc4ccccc4cc3[nH]2)cc1 | 8.12% [at 11.4 µM] | 
O=c1c(-c2cc(F)cc(F)c2)nc2cnc(N3CCOCC3)nc2n1C[C@H]1CCCO1 | 13.6% | 
O=C1c2ccccc2C(=O)C1c1ccccc1 | -10.8% [at 25.6 µM] | 
CCN1C(=O)[C@H]2[C@H]3[C@H](O)[C@H](O)C/C(=N/OC[C@@H](O)COCc4ccco4)[C@H]3CC[C@@H]2C1=O | 1.57% [at 11.4 µM] | 
COc1cccc(-c2nc(NCCc3c[nH]c4ccc(OC)cc34)c3ccccc3n2)c1 |  | 794 nM (active)
CN1CCc2[nH]nc(-c3n[nH]c4c3CN(C)CC4)c2C1 | 3.89% [at 11.4 µM] | 
CN[C@@H]1NC(=O)c2ccccc2N1Cc1ccc(F)cc1 | 4.34% [at 11.4 µM] | 
COCCCNC(=O)/C=C/c1ccc(Cl)cc1 | -22.2% | 
COc1ccc2[nH]cc(CCNc3nc(-c4ccc(N(C)C)cc4)nc4ccccc34)c2c1 |  | 398 nM (active)
